E coli growth-1 – E. coli V3065 growth inhibition, primary screen, counter-screen for AddAB inhibitor project, absorbance, OD600 | 18 h | inhibition, % at 11.9 µM | actives 0.27% (n = 330,000);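 active means inhibition above the campaign's mean inhibition across all tested compounds plus 3 SD, cut at about 9.9% in these data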;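 further: uninfected addAB+ strain grown without phage in ampicillin broth; 0% = DMSO wells and 100% = ciprofloxacin 0.95 µg/ml wells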
phage Ecoli inh – growth loss of phage-infected E. coli, primary screen, RecBCD inhibitor project, absorbance, with phage, HTS; inhibition, % at 11.9 µM; actives 0.26% (n = 360,000); AID 651602, 2012; in the data active means inhibition above about 11%
Tat transport – E. coli Tat export inhibitors, primary screen, MC4100, TorA-mCherry reporter, fluorescence, single point; AID 488895, 2010; actives 0.036% (n = 340,000); inhibition, % at 10 µM;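 active means mean replicate inhibition at least 50% and at least half of replicates individually reaching 50%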;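 further: exported cargo escapes ClpAP degradation while cytoplasmic cargo is degraded and loses fluorescence; 0% = median of neutral control wells and 100% = median of NaSCN control wells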
AddAB inh – growth inhibition of E. coli expressing H. pylori AddAB, primary screen, AddAB inhibitor project, absorbance. inhibition, % at 11.9 µM. actives 0.29% (n = 330,000). AID 435030, 2010; in the data active means inhibition above about 12%;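 further: 0% = vehicle wells of infected cells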
E coli growth-2 – E. coli growth inhibition, primary screen, OD600. AID 1053175, 2014. actives 0.21% (n = 330,000). OD600 absorbance (concentration not given with the values). Escherichia coli growth, 23 h; stronger effect = lower value;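 active means OD600 absorbance below the run mean of sample wells minus 3.6 SD, in any replicate, cut at about 0.56 in these data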
AddAB conf – growth loss of phage-infected E. coli expressing H. pylori AddAB, confirmation, AddAB inhibitor project, absorbance, E. coli V3065, T4 phage, triplicate | inhibition, % at 11.9 µM | actives 64% (n = 880) | shares compounds with AddAB inh | OD; T4 phage with gene 2 nonsense mutations;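 active means mean inhibition above a set limit taken from the earlier primary screen, cut at about 13% in these data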;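 further: higher means less bacterial growth since AddAB block lets phage replicate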
RecBCD counter – growth loss of RecBCD+ E. coli with mutant T4 phage, counter-screen for AddAB inhibitor project, absorbance, V66 E. coli | OD growth | actives 73% (n = 880) | inhibition, % at 11.9 µM | shares compounds with AddAB inh | AID 488955, 2010;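 active means mean inhibition above the mean of solvent-only control wells plus 3 SD, cut at about 4% in these data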;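 further: optical density read after an 18 h incubation at 37 °C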
Bact viability – bacterial viability inhibition counter-screen, confirmation, counter-screen for AddAB inhibitor project, absorbance | inhibition, % at 11.9 µM | absorbance (AddAB counterscreen) | AID 488956, 2010 | shares compounds with AddAB inh | actives 35% (n = 880); in the data active means inhibition above about 25%
RecBCD conf – growth loss of phage-infected RecBCD+ E. coli, confirmation, RecBCD inhibitor project, absorbance, E. coli V66, T4 gene 2 phage. shares compounds with phage Ecoli inh. E. coli V66 + T4 2- phage, growth OD. inhibition, % at 11.9 µM. actives 45% (n = 890). AID 651982, 2013;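 active means mean inhibition over triplicates exceeding the hit threshold derived in the original primary screen, cut at about 11% in these data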
Ecoli viability – E. coli viability inhibition, counter-screen for RecBCD inhibitor project, absorbance, high throughput | shares compounds with phage Ecoli inh | absorbance (OD) growth | inhibition, % at 11.9 µM | actives 29% (n = 890); in the data active means inhibition above about 20%;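 further: E. coli strain V66 grown with compound alone and no phage infection; 0% = bacteria with DMSO vehicle only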
AddAB counter – growth loss of phage-infected AddAB-carrying E. coli, confirmation, counter-screen for RecBCD inhibitor project, absorbance, E. coli V3065, T4 phage; shares compounds with phage Ecoli inh; E. coli expressing H. pylori AddAB + T4 phage, OD growth; gene 2 mutant T4, recBCD-deleted host; inhibition, % at 11.9 µM; actives 45% (n = 890); AID 651984, 2013;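 active means mean inhibition above the solvent-only control wells' mean plus 3 SD, cut at about 22% in these data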;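 further: higher means less bacterial growth from phage killing when AddAB is blocked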
Numbers without * were called inactive; x = no result shown. A selection: hits, their analogues and other compounds. The true share with any hit is near 0.5%.

SMILES	E coli growth-1	phage Ecoli inh	Tat transport	AddAB inh	E coli growth-2	AddAB conf	RecBCD counter	Bact viability	RecBCD conf	Ecoli viability	AddAB counter
O=C(NCC(=O)N1CCN(S(=O)(=O)c2cccc(F)c2)CC1)c1ccc(Br)o1	0	2	-2	0	0.69	x	x	x	x	x	x
CCCCNC1=CC(=O)C(=O)c2ccccc21	25*	21*	-29	29*	0.42*	32*	9.9*	19	13*	15	22*
Cc1nnc(NC(=O)c2ccc(N3CCCC3=O)cc2)s1	x	6	-3	x	0.68	x	x	x	x	x	x
CN1CCN(C(c2ccc(Cl)cc2)c2cc(Cl)c3cccnc3c2O)CC1 (configuration not stated)	19*	16*	-8	13*	x	4	9.9*	3	2	1	3
COc1ccc(/C=C2\SC(=O)N(CC(=O)NNC(=O)c3ccccc3O)C2=O)cc1OC	18*	16*	-6	23*	x	20*	14*	16	6	9	16
O=C1c2cccc3c([N+](=O)[O-])ccc(c23)C(=O)N1c1ccccn1	-2	3	-12	1	0.67	x	x	x	x	x	x
COc1ccc2nc(NC(=O)CCNC(=O)c3ccco3)sc2c1	14*	12*	-9	16*	0.58	14*	12*	14	8	12	11
CCn1cc(C(=O)O)c(=O)c2cc(F)c(N3CCN(C(=S)Nc4ccc(OC)cc4)CC3)cc21	101*	101*	72*	100*	0.076*	99*	99*	99*	104*	104*	104*
Cc1nc2ccccn2c1C(=O)N/N=C/c1ccc([N+](=O)[O-])o1	6	7	-10	9	x	x	x	x	x	x	x
O=c1[nH]c(=O)n([C@H]2C[C@H](O)[C@@H](CO)O2)cc1F	84*	87*	45	100*	x	81*	69*	77*	79*	79*	91*
Cc1cccc(NC(=O)c2ccc([N+](=O)[O-])o2)n1	38*	16*	-24	30*	0.53*	100*	13*	40*	7	10	61*
CCC(C)N1CCC2(CC1)N=c1c(c3c4c5c(C)c(O)c3c(O)c1=NC(=O)C(C)=CC=C[C@H](C)[C@H](O)[C@@H](C)[C@@H](O)[C@@H](C)[C@H](OC(C)=O)[C@H](C)[C@@H](OC)C=CO[C@@](C)(O5)C4=O)N2 (some centres not stated)	98*	105*	107*	97*	x	96*	97*	99*	96*	99*	102*
